Assay results taken from PubChem BioAssay AID1159580 (chemical genetic matrix, 2015).
“And” between values parts separate entries of the source, which are not always exact repeats. Equal entries are not always repeated. Screen size: about 5,500 compounds; about 2,000 (36%) were called active. Another 18% or so got no clear call; they are omitted. Rule as the data show it: active = normalized growth mostly below about 0.91 (no sharp cut-off); inconclusive = no clear call, values can overlap the other calls; inactive = mostly above about 0.92. Some of the results follow.

Assay: chemical genetic growth profiling, strain panel (AID 1159580);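 also: tested at 20 µM; growth read once vehicle control cultures reached saturation at 30 °C; 1 = growth at the plate median or of vehicle wells; lower values mean less growth of the strain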
Conditions: S. cerevisiae deletion strains, growth OD

Measured: normalized growth

C=CC(C)(O)CC/C=C(\C)CCC=C(C)C (configuration not stated)
inactive: locus YAL013W, strain DEP1, stronger effect = lower value 0.947 | locus YAL021C, strain ccr4, stronger effect = lower value 0.913 | locus YAL026C, strain drs2, stronger effect = lower value 0.958 | locus YAL030W, strain snc1, stronger effect = lower value 0.986 | locus YBL061C, strain skt5, stronger effect = lower value 0.951 | locus YBR009C, strain hhf1, stronger effect = lower value 0.923 | locus YBR021W, strain FUR4, stronger effect = lower value 0.863 | locus YBR023C, strain chs3, stronger effect = lower value 0.938 | locus YBR171W, strain sec66, stronger effect = lower value 0.965 | locus YBR229C, strain ROT2, stronger effect = lower value 0.999 | locus YBR231C, strain swc5, stronger effect = lower value 0.98 | locus YCL011C, strain gbp2, stronger effect = lower value 0.949 | locus YCL016C, strain dcc1, stronger effect = lower value 0.965 | locus YCL029C, strain bik1, stronger effect = lower value 0.993 | locus YCL061C, strain MRC1, stronger effect = lower value 0.969 | locus YCL069W, strain vba3, stronger effect = lower value 0.968 | locus YCR088W, strain abp1, stronger effect = lower value 0.975 | locus YDL005C, strain med2, stronger effect = lower value 0.956 | locus YDL035C, strain GPR1, stronger effect = lower value 0.956 | locus YDL040C, strain nat1, stronger effect = lower value 0.982 | locus YDL074C, strain BRE1, stronger effect = lower value 0.886 | locus YDL101C, strain DUN1, stronger effect = lower value 0.958 | locus YDL185W, strain tfp1, stronger effect = lower value 1.02 | locus YDL192W, strain arf1, stronger effect = lower value 0.952 | locus YDR001C, strain nth1, stronger effect = lower value 0.98 | locus YDR069C, strain doa4, stronger effect = lower value 0.946 | locus YDR101C, strain arx1, stronger effect = lower value 0.992 | locus YDR137W, strain rgp1, stronger effect = lower value 0.916 | locus YDR159W, strain sac3, stronger effect = lower value 0.862 | locus YDR162C, strain NBP2, stronger effect = lower value 0.92 | locus YDR297W, strain sur2, stronger effect = lower value 0.974 | locus YDR318W, strain mcm21, stronger effect = lower value 0.99 | locus YDR334W, strain swr1, stronger effect = lower value 0.944 | locus YDR335W, strain msn5, stronger effect = lower value 0.979 | locus YDR388W, stronger effect = lower value 0.985 | locus YDR502C, strain sam2, stronger effect = lower value 0.978 | locus YEL003W, strain gim4, stronger effect = lower value 0.983 | locus YEL037C, strain rad23, stronger effect = lower value 0.964 | locus YEL061C, strain CIN8 (second series), stronger effect = lower value 0.978 | locus YEL061C, strain CIN8, stronger effect = lower value 0.937 | locus YER015W, strain faa2, stronger effect = lower value 0.974 | locus YER016W, strain bim1, stronger effect = lower value 0.988 | locus YER110C, stronger effect = lower value 1.01 | locus YER111C, strain swi4, stronger effect = lower value 0.947 | locus YER167W, strain BCK2, stronger effect = lower value 0.944 | locus YFR010W, strain ubp6, stronger effect = lower value 0.903 | locus YGL078C, strain dbp3, stronger effect = lower value 0.988 | locus YGL086W, strain mad1, stronger effect = lower value 0.981 | locus YGL167C, strain pmr1, stronger effect = lower value 0.984 | locus YGL173C, strain kem1, stronger effect = lower value 0.965 | locus YGL227W, strain vid30, stronger effect = lower value 0.979 | locus YGL240W, strain doc1, stronger effect = lower value 0.964 | locus YGL248W, strain PDE1, stronger effect = lower value 0.931 | locus YGL253W, strain hxk2, stronger effect = lower value 0.984 | locus YGR135W, strain pre9, stronger effect = lower value 0.967 | locus YGR252W, strain gcn5, stronger effect = lower value 1.03 | locus YHR013C, strain ard1, stronger effect = lower value 0.964 | locus YHR027C, strain rpn1, stronger effect = lower value 0.978 | locus YHR079C, strain IRE1 (second series), stronger effect = lower value 0.999 | locus YHR094C, strain hxt1, stronger effect = lower value 1.02 | locus YHR129C, strain ARP1, stronger effect = lower value 0.939 | locus YHR200W, strain rpn10, stronger effect = lower value 0.991 | locus YIL066C, strain RNR3, stronger effect = lower value 0.934 | locus YIL073C, strain SPO22, stronger effect = lower value 0.88 | locus YIL125W, strain kgd1, stronger effect = lower value 1.02 | locus YIR030C, strain dcg1, stronger effect = lower value 1.01 | locus YJL092W, strain hpr5, stronger effect = lower value 0.965 | locus YJL095W, strain BCK1 (second series), stronger effect = lower value 0.99 | locus YJL095W, strain BCK1, stronger effect = lower value 0.869 and 0.946 | locus YJL115W, strain asf1, stronger effect = lower value 0.954 | locus YJL129C, strain trk1, stronger effect = lower value 0.923 | locus YJL134W, strain LCB3, stronger effect = lower value 0.997 | locus YJL154C, strain vps35, stronger effect = lower value 0.959 | locus YJL168C, strain set2, stronger effect = lower value 1.01 | locus YJL187C, strain SWE1 (second series), stronger effect = lower value 0.946 | locus YJL187C, strain SWE1, stronger effect = lower value 0.986 | locus YJR043C, strain POL32, stronger effect = lower value 0.978 | locus YJR066W, strain TOR1, stronger effect = lower value 0.911
0.955 (inactive) and 0.825 (active): locus YHR030C, strain SLT2, stronger effect = lower value
active: locus YDR195W, strain ref2 0.662 | locus YDR392W, strain spt3, stronger effect = lower value 0.454 | locus YER155C, strain BEM2 (second series), stronger effect = lower value 0.777 | locus YER155C, strain BEM2, stronger effect = lower value 0.807 | locus YHR079C, strain IRE1, stronger effect = lower value 0.81 | locus YHR142W, strain chs7, stronger effect = lower value 0.75 | locus YJL164C, strain tpk1, stronger effect = lower value 0.915 | locus YJL166W, strain qcr8, stronger effect = lower value 0.902
